Measured values reported in the supplement of paper PMC10849652.
Targets with a hit are over-represented here; the source holds about 8,800 in all. About 0.5% of all pairs of compound and target were hits.

Key:
Assay in all cases: log2 fold change, soluble protein after heating vs DMSO (PISA); higher = thermal stabilisation; K562 lysate, 10 uM; active = over 0.2 and 3.5 SD of the protein, either way, in both replicates (recomputed)
pictilisib = compound: CS(=O)(=O)N1CCN(Cc2cc3nc(-c4cccc5[nH]ncc45)nc(N4CCOCC4)c3s2)CC1 [pictilisib]
Method in brief: (§1)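 The values are log-two fold changes in thermal stability compared with solvent controls and come from duplicates. They were obtained by TMTpro 16plex LC-MS/MS, with channel sums equalised, on the supernatant after 21,000xg for 90 min. That supernatant came from crude K562 extract at 1 mg/mL protein treated with 10 μM compound for 30 min, heated for 3 min across 48°C-58°C, pooled and brought to 0.5% NP-40 at 4°C.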

[1] = compound: C[C@H](C1=CC=C(C=C1)C(=O)NC2=C3C=CNC3=NC=C2)N
Method in brief: as §1

gandotinib = compound: Cc1cc(Nc2cc(CN3CCOCC3)c3nc(C)c(Cc4ccc(Cl)cc4F)n3n2)n[nH]1 [gandotinib]
Method in brief: as §1

bafetinib = compound: Cc1ccc(NC(=O)c2ccc(CN3CC[C@H](N(C)C)C3)c(C(F)(F)F)c2)cc1Nc1nccc(-c2cncnc2)n1 [bafetinib]
Method in brief: as §1

[2] = compound: Cc1cccc(CC(=O)N2CCc3c2ccc(-c2cn(C)c4ncnc(N)c24)c3F)n1
Method in brief: as §1

nilotinib = compound: Cc1cn(-c2cc(NC(=O)c3ccc(C)c(Nc4nccc(-c5cccnc5)n4)c3)cc(C(F)(F)F)c2)cn1 [nilotinib]
Method in brief: as §1

[3] = compound: Cc1nc(Nc2n[nH]c3c2CN(C(=O)N[C@H](CN(C)C)c2ccccc2)C3(C)C)c2sccc2n1
Method in brief: as §1

[4] = compound: Cc1ncc(-c2ccnc(Nc3ccc(S(C)(=O)=O)cc3)n2)n1C(C)C
Method in brief: as §1

tipifarnib = compound: Cn1cncc1[C@@](N)(c1ccc(Cl)cc1)c1ccc2c(c1)c(-c1cccc(Cl)c1)cc(=O)n2C [tipifarnib]
Method in brief: as §1

[5] = compound: NC1(c2ccc(-c3nc4ccn5c(=O)[nH]nc5c4cc3-c3ccccc3)cc2)CCC1
Method in brief: as §1

lapatinib = compound: CS(=O)(=O)CCNCc1ccc(-c2ccc3ncnc(Nc4ccc(OCc5cccc(F)c5)c(Cl)c4)c3c2)o1 [lapatinib]
Method in brief: as §1

tozasertib = compound: Cc1cc(Nc2cc(N3CCN(C)CC3)nc(Sc3ccc(NC(=O)C4CC4)cc3)n2)n[nH]1 [tozasertib]
Method in brief: as §1

[6] = compound: NC(=O)c1cnc(N[C@@H]2CCCC[C@@H]2N)nc1Nc1cccc(-n2nccn2)c1
Method in brief: as §1

crizotinib = compound: C[C@@H](Oc1cc(-c2cnn(C3CCNCC3)c2)cnc1N)c1c(Cl)ccc(F)c1Cl [crizotinib]
Method in brief: as §1

doramapimod = compound: Cc1ccc(-n2nc(C(C)(C)C)cc2NC(=O)Nc2ccc(OCCN3CCOCC3)c3ccccc23)cc1 [doramapimod]
Method in brief: as §1

quisinostat = compound: Cn1cc(CNCC2CCN(c3ncc(C(=O)NO)cn3)CC2)c2ccccc21 [quisinostat]
Method in brief: as §1

[7] = compound: NC(=O)Nc1cc(-c2cccc(F)c2)sc1C(=O)N[C@H]1CCCNC1
Method in brief: as §1

duvelisib = compound: C[C@H](Nc1ncnc2nc[nH]c12)c1cc2cccc(Cl)c2c(=O)n1-c1ccccc1 [duvelisib]
Method in brief: as §1

dasatinib = compound: Cc1nc(Nc2ncc(C(=O)Nc3c(C)cccc3Cl)s2)cc(N2CCN(CCO)CC2)n1 [dasatinib]
Method in brief: as §1

[8] = compound: Cn1cc(-c2ccc3c(c2)CCN3C(=O)Cc2cccc(C(F)(F)F)c2)c2c(N)ncnc21
Method in brief: as §1

Measured: log2 fold change

TPD52L2 isoform 3 (UniProt O43399)
Sequence of UniProt O43399 (O43399 whole entry, looked up): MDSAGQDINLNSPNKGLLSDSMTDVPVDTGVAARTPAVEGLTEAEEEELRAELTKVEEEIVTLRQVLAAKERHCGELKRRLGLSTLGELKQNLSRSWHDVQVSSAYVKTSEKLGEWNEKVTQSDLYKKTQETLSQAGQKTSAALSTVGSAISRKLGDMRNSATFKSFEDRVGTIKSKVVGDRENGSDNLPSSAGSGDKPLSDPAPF
inactive: pictilisib -0.112 | [1] -0.155 | gandotinib 0.377 | bafetinib -0.102 | [2] -0.124 | nilotinib 0.055 | [3] 0.035 | [4] 0.008 | tipifarnib 0.134 | [5] 0.074

TRIM3 (UniProt O75382)
inactive: lapatinib 0.009 | tozasertib -0.056 | [6] 0.623 | [5] 0.146

TLK2 isoform 3 (UniProt Q86UE8)
Sequence of UniProt Q86UE8 (Q86UE8 whole entry, looked up): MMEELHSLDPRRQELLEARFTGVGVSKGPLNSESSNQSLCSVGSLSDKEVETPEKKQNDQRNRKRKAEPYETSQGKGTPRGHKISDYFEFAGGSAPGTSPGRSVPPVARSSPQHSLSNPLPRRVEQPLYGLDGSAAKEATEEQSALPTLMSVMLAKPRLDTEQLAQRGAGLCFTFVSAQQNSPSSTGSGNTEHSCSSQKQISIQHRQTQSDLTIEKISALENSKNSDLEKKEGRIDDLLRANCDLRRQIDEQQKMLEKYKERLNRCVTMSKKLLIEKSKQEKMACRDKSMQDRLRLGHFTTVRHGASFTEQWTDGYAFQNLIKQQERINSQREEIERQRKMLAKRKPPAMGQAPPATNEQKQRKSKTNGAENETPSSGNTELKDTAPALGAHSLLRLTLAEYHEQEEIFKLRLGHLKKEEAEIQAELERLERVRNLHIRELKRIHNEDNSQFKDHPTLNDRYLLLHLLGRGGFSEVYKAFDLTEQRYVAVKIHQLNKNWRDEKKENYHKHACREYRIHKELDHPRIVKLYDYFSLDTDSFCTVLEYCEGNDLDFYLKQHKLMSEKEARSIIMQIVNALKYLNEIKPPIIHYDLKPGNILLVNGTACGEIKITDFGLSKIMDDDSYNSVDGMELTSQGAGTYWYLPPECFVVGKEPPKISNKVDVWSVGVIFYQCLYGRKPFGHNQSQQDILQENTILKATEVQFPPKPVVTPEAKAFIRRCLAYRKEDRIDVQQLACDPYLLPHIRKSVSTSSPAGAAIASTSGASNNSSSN
inactive: [1] 0.012 | gandotinib 0.009 | [2] -0.101

TJP1 (UniProt H0Y3R8)
inactive: [1] 0.068 | gandotinib -0.057 | [2] -0.063

TMEM132A isoform 2 (UniProt Q24JP5)
Sequence of UniProt Q24JP5 (Q24JP5 whole entry, looked up): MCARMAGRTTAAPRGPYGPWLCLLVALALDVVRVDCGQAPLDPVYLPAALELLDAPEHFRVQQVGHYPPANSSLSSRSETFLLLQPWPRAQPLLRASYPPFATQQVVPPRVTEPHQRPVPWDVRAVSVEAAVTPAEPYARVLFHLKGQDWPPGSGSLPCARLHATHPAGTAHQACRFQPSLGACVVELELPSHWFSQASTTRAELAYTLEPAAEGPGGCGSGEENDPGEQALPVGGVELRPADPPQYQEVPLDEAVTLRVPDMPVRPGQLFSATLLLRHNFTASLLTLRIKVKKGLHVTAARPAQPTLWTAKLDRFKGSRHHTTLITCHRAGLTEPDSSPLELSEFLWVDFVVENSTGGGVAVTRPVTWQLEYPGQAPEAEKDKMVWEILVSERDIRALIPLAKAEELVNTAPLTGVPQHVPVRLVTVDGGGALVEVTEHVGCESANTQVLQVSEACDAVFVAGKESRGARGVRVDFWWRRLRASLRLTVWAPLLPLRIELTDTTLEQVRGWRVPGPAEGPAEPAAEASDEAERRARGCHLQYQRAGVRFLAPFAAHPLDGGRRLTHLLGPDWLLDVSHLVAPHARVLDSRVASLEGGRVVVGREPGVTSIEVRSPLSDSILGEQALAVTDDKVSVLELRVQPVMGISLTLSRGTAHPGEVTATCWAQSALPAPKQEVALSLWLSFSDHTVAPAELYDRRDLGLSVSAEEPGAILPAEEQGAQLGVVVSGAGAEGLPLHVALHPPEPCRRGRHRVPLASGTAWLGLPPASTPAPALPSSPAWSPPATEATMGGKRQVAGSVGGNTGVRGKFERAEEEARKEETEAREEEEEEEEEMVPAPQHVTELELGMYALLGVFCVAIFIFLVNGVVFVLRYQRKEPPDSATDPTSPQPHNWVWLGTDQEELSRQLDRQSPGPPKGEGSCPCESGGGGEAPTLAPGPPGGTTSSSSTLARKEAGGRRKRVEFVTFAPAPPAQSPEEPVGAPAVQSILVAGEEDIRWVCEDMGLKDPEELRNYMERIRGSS
inactive: lapatinib -0.172 | crizotinib -0.237 | [1] -0.084 | gandotinib 0.077 | tozasertib 0.042 | doramapimod -0.163 | [2] 0.002 | quisinostat -0.022 | [7] 0.087 | [6] 0.724 | [5] -0.014

TTLL12 (UniProt V9GY16)
inactive: pictilisib 0.058 | crizotinib 0.072 | [1] -0.169 | gandotinib 0.188 | tozasertib -0.087 | doramapimod -0.029 | bafetinib -0.187 | [2] 0.263 | quisinostat -0.436 | [7] -0.021 | [5] 0.039

UCP2 (UniProt P55851)
Sequence of UniProt P55851 (P55851 whole entry, looked up): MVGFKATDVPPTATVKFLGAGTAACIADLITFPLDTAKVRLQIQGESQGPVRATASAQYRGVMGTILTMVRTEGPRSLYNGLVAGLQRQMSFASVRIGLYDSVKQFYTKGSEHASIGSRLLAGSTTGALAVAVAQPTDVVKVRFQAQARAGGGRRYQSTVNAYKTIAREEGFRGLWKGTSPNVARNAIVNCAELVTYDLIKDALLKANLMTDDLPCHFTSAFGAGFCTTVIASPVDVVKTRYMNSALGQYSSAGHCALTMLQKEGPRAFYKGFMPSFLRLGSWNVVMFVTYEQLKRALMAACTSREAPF
active: crizotinib -0.441
inactive: doramapimod -0.141 | nilotinib 0.144 | [3] -0.186 | [4] -0.137 | quisinostat -0.022 | tipifarnib 0.142 | [7] 0.059

TPM3 isoform 3 (UniProt P06753)
Sequence of UniProt P06753 (P06753 whole entry, looked up): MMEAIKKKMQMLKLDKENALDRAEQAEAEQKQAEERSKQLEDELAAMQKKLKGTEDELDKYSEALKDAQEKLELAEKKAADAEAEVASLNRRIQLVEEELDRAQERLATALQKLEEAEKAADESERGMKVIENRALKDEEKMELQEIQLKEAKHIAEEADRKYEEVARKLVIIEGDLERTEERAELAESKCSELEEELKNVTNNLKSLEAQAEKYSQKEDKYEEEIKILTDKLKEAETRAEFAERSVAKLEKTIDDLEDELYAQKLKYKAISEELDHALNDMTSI
inactive: lapatinib -0.009 | crizotinib 0.095 | duvelisib 0.011 | gandotinib 0.176 | tozasertib 0.143 | doramapimod 0.027 | [2] 0.202 | dasatinib 0.05 | [8] 0.106 | quisinostat 0.112 | [7] -0.09 | [6] 0.001 | [5] -0.035
active: [1] -0.411

TLE3 (UniProt H0YL70)
inactive: duvelisib 0.037 | dasatinib 0.077 | [8] 0.05

TMC1 (UniProt Q8TDI8)
Sequence of UniProt Q8TDI8 (Q8TDI8 whole entry, looked up): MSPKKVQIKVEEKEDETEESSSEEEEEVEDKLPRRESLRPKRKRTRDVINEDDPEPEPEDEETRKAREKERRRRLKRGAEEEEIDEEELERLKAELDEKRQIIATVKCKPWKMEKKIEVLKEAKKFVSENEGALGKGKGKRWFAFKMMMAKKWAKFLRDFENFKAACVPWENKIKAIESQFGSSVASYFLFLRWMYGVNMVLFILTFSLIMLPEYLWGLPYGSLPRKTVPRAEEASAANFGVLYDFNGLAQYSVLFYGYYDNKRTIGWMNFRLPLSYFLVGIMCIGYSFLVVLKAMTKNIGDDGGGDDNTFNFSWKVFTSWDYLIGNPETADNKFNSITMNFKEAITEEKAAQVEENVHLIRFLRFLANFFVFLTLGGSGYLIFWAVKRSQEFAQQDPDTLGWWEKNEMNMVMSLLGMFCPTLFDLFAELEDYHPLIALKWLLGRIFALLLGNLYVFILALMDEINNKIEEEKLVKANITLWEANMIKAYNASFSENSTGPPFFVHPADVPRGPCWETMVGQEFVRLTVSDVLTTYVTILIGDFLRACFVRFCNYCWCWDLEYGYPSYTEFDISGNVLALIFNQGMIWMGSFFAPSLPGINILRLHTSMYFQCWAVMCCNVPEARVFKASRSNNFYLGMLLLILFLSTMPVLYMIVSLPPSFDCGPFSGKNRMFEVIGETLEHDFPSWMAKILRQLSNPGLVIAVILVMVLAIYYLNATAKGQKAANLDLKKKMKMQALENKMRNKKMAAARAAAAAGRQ
inactive: lapatinib -0.134 | crizotinib -0.262 | tozasertib 0.074 | doramapimod 0.252 | nilotinib -0.073 | [3] -0.049 | [4] -0.28 | tipifarnib 0.015 | [7] -0.058 | [6] -0.006 | [5] 0
active: quisinostat -0.552

TCF3 (UniProt X6REB3)
inactive: [1] -0.081 | gandotinib 0.269 | [2] 0.105

TRPM4 (UniProt Q8TD43)
Sequence of UniProt Q8TD43 (Q8TD43 whole entry, looked up): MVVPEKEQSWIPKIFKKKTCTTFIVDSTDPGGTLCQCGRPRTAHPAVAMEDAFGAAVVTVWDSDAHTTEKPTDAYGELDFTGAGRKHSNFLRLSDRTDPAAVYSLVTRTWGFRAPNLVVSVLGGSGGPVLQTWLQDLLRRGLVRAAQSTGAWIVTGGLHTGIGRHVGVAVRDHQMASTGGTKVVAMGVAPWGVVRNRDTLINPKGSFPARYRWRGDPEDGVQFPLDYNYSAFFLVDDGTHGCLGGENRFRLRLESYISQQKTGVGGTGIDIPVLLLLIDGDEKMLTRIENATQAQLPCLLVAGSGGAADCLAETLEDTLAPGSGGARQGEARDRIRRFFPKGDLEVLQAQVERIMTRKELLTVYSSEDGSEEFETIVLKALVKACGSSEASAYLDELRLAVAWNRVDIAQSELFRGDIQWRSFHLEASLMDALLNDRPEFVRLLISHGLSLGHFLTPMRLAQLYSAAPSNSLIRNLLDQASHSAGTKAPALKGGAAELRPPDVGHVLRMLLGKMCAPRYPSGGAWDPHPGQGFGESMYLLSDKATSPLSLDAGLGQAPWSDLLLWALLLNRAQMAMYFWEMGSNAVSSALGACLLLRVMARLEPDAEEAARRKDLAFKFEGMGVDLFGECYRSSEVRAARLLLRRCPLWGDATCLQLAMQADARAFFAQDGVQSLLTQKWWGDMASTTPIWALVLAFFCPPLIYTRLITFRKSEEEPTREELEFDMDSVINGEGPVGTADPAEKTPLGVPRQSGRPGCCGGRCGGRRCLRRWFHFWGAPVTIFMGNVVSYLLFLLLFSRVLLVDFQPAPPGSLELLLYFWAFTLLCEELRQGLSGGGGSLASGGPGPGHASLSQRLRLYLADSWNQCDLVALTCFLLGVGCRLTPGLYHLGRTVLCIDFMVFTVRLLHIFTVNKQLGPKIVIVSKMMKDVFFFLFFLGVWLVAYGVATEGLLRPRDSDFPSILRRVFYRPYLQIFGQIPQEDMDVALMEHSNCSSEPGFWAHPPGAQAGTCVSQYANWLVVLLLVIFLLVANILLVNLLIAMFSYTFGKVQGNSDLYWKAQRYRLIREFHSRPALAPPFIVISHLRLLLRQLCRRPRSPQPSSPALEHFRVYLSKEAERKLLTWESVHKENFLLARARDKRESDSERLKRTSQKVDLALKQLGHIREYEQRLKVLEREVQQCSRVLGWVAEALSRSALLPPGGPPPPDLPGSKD
active: [1] -0.654
inactive: pictilisib -0.085 | crizotinib 0.055 | duvelisib 0.042 | gandotinib 0.088 | doramapimod -0.111 | bafetinib -0.02 | [2] 0.25 | dasatinib -0.02 | [8] -0.099 | quisinostat -0.01 | [7] 0.111 | [5] 0.089

TK1 (UniProt K7ERV3)
active: tozasertib 0.319
inactive: pictilisib -0.144 | crizotinib 0.075 | [1] -0.07 | duvelisib -0.021 | gandotinib 0.04 | doramapimod 0.041 | bafetinib -0.181 | [2] 0.01 | nilotinib -0.024 | [3] -0.134 | dasatinib -0.114 | [4] 0.086 | [8] 0.02 | quisinostat -0.059 | tipifarnib 0.059 | [7] 0.122 | [5] -0.016

UBR4 isoform 4 (UniProt Q5T4S7)
inactive: lapatinib 0.146 | duvelisib -0.143 | tozasertib 0.079 | dasatinib -0.083 | [8] -0.158 | [6] -0.078 | [5] 0.049

TUBA4A (UniProt C9JQ00)
inactive: pictilisib -0.2 | [1] -0.094 | gandotinib -0.142 | bafetinib -0.368 | [2] 0.228

TXNRD2 isoform 3 (UniProt Q9NNW7)
inactive: [5] -0.228
